Measurements from PubChem BioAssay (NCATS).
Results filed as inconclusive are left out. A number with no mark means an inactive call. Calls of active or inactive are those of the source. The call rests on the fitted dose curve; in most records, active means well fitted inhibition curve with a large enough effect; inconclusive means small, poorly fitted or top-dose-only effect; inactive means no such curve, though single readings can be large or run the other way.

biological target: Glutaminase kidney isoform, mitochondrial (Homo sapiens) (UniProt O94925); assay: qHTS for Inhibitors of Glutaminase (GLS): LOPAC Validation (AID 624146); conditions: glutaminase enzyme activity inhibition; series mostly up to 46.1 µM; activity change, negative = inhibition: at the top concentration; further: nearly all actives have a fitted effect of over 60% in size;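 on activity change, negative = inhibition: glutamate product detected by oxidase and peroxidase coupled Amplex red fluorescence gain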
Sequence (O94925 whole entry, looked up, canonical isoform): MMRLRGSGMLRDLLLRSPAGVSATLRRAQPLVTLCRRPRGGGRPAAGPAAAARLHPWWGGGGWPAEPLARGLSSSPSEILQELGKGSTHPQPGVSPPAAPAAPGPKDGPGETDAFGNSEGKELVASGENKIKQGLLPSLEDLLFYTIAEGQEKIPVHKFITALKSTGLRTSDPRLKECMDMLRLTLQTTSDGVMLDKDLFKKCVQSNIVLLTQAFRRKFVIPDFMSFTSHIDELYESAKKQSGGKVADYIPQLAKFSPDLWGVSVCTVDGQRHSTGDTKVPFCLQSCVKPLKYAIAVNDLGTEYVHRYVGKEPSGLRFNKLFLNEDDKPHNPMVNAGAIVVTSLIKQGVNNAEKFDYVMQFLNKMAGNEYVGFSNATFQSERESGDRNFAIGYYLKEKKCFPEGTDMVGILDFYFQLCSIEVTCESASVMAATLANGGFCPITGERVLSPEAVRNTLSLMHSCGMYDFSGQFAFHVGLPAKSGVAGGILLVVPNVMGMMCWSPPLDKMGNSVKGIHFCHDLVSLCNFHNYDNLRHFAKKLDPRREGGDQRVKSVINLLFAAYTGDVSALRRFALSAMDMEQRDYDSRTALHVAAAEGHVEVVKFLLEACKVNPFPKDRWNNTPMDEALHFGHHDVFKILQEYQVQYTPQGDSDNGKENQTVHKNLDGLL
From the text: Glutaminase (GLS) catalyzes the hydrolysis of glutamine into glutamate and ammonia. It plays a critical role in glutaminolysis, which is an important energy source for proliferating cells. It was shown that c-Myc, an oncogenic transcription factor known to regulate microRNAs and to stimulate cell proliferation, increases glutamine metabolism by stimulating the expression of GLS via direct suppression of miR23a and miR23b.
GLS is also thought to play a pathogenic role on HAD using a human HIV-1 infected macrophage system. […] GLS inhibition limits glutamate release and provides neuroprotection against HIV-1 infected macrophages.
The overall goal of this project is to identify small molecule inhibitors of GLS through quantitative high throughput screening (qHTS) of the MLSMR. A validated potent and selective inhibitor can be used as a tool molecule to further study the pharmacology of its target as well as explore its potential therapeutic application in cancer and inflammatory neurological disorders, such as HIV1-associated dementia (HAD) and multiple sclerosis.
NIH Chemical Genomics Center [NCGC]
NIH Molecular Libraries Probe Centers Network [MLPCN]
Assay Submitter (PI): Barbara S. Slusher, Johns Hopkins University
Three 3 uL of hKGA is dispensed into black well 1536-well plates in 45 mM KH2PO4 (pH 8.2), 0.02% Tween-20. Then 23 nL of compounds are added through pin tool transfer. To this, 1 uL of 1mM L-Glutamine and 1 uL of a solution of L-Glutamateoxidase, HRP, Amplex red are added. Plate is centrifuged for 25 sec before an initial fluorescence read is obtained on the ViewLux, after 30 min of RT incubation, the final read is taken on the ViewLux.
On the % scale 0 is the no-effect control and ±100 the full control effect; potency means the concentration at half of the fitted maximal effect.

Row | SMILES | Potency | activity change, negative = inhibition [%]
1 | O=C(c1cc(O)c(O)c([N+](=O)[O-])c1)c1ccccc1F | 4.47 µM (active) | –
2 | O=C(c1ccc(Cl)cc1)N1CCN(c2ccc([N+](=O)[O-])c3ncccc23)CC1 | – | -26.2
3 | Cc1cc(NC(=O)Nc2ccc3c(ccn3C)c2)sn1 | – | -1.62
4 | CN(C)c1ccc(/C=C2\C(=O)Nc3ccccc32)cc1 | – | -16.5
5 | CCCCCCCCCCCCCCCCCC(=O)OC(CC(=O)O)C[N+](C)(C)C (stereo not given) | – | 3.9
6 | O=[N+]([O-])c1ccc(CSc2ncnc3c2ncn3[C@@H]2O[C@H](CO)[C@@H](O)[C@H]2O)cc1 | – | -10.4
7 | COc1cc2nc(N3CCN(C(=O)OCc4ccccc4)C(C(=O)NC(C)(C)C)C3)nc(N)c2cc1OC (stereo not given) | – | -7.86
8 | CCCCCC(O)c1cccc(OCc2ccc3ccccc3n2)c1 (stereo not given) | – | -6.54
9 | CN1CCc2ccccc2Cc2[nH]c3ccccc3c2CC1 | 8.91 µM (active) | –
10 | C#CCN1C(C)=C(C(=O)OC)C(c2cccc([N+](=O)[O-])c2)C(C(=O)OCC)=C1C (stereo not given) | – | -31
11 | C[N+](C)(C)CCOP(=O)(O)OP(=O)([O-])OC[C@H]1O[C@@H](n2ccc(N)nc2=O)[C@H](O)[C@@H]1O | – | -6.36
12 | OCC1O[C@H](O)C(Cl)C(O)C1O (stereo not given in full) | – | -15.6
13 | COc1ccc2c(c1)CCC1C2CC[C@@]2(C)C1CC[C@@H]2NCCCCCCN1C(=O)CCC1=O (stereo not given in full) | – | 21.2
14 | COc1cccc(C(=O)NCCN2CCN(c3ccc(Cl)cc3)CC2)c1 | – | -11.4
15 | CNC(=O)[C@H]1O[C@@H](n2cnc3c(NCc4ccc(N)cc4)ncnc32)[C@H](O)[C@@H]1O | – | -3.72
16 | CC(C)NC[C@H](O)COc1cccc2[nH]ccc12 | – | -21.7
17 | CC(N)C(=O)OC(C)(C)Cc1ccc(Cl)cc1 (stereo not given) | – | -4.17
18 | CC(C)(C=O)Cc1cc(C(C)(C)C)c(O)c(C(C)(C)C)c1 | 2.51 µM (active) | –
19 | Cc1nc2sccn2c(=O)c1CCN1CCC(=C(c2ccccc2)c2ccc(F)cc2)CC1 | – | 36
20 | CN1C2CC(OC(=O)[C@H](CO)c3ccccc3)CC1C1OC12 (stereo not given in full) | – | -10.9

Row | SMILES | Potency | activity change, negative = inhibition [%]
21 | NS(=O)(=O)C#Cc1ccccc1 | – | -6.15
22 | NCCCCCCCCCCN | – | -0.592
23 | Nc1ncnc2c1ncn2[C@@H]1O[C@H](COP(=O)(O)CP(=O)(O)OP(=O)(O)O)[C@@H](O)[C@H]1O | – | 1.78
24 | C[N+]1(C)CCC(OC(=O)C(c2ccccc2)c2ccccc2)CC1 | – | -11.4
25 | NC(CCCP(=O)(O)O)C(=O)O (stereo not given) | – | -25.4
26 | Nc1nc(SCc2ccc([N+](=O)[O-])cc2)c2ncn([C@@H]3O[C@H](CO)[C@@H](O)[C@H]3O)c2n1 | – | -1.35
27 | O=C1O/C(=C/Br)CCC1c1cccc2ccccc12 (stereo not given) | – | 26
28 | CN1[C@@H](CC(=O)c2ccccc2)CCC[C@H]1C[C@H](O)c1ccccc1 | – | -15.1
29 | COc1ccc(NC(=O)/C=C/c2ccc(Cl)cc2)cc1 | – | -13.4
30 | C=CC(C)=C[C@@]1(C)SC(=O)C(C)=C1O | – | -18.1
31 | O=C(O)[C@@H]1C[C@H](C(=O)O)N1 | – | -16.8
32 | C=CC(=O)c1ccc(CCCCCC)cc1 | – | -10.4
33 | CCCCCCCCCCCCCCCC(=O)OC(CC(=O)O)C[N+](C)(C)C (stereo not given) | – | -14.1
34 | CC(=O)N[C@H](C(=O)O)C(C)(C)SN=O | – | -9.54
35 | O=c1[nH]c2cc([N+](=O)[O-])c([N+](=O)[O-])cc2[nH]c1=O | – | -17.1
36 | Cc1ccc(O)c(N=Nc2ccccc2)n1 | – | -12.3
37 | O=c1[nH]c2cc(C(F)(F)F)ccc2n1-c1cc(C(F)(F)F)ccc1O | – | -3.88
38 | CN1CC(=O)N/C1=N/C(=O)Nc1cccc(Cl)c1 | – | 0.172
39 | Fc1cccc(/C=N/N=C/c2cccc(F)c2)c1 | – | -19.1
40 | COC(=O)c1c(C)[nH]c(C)c1C(=O)c1ccccc1Cc1ccccc1 | – | -14.4
